Results on six compounds are retold here after PubChem BioAssay (NCATS).

The structures appear in SMILES notation. Results filed as inconclusive are left out. Active and inactive are the calls of the source. Unless noted, the call rests on the fitted dose curve; in most records, active means well fitted curve in the direction sought with a large enough effect; inconclusive means small, poorly fitted or top-dose-only effect, or another doubt; inactive means no such curve, though single readings can be large; an effect the other way counts as inactive or inconclusive.

Assay [1] has as its target Estrogen receptor (Homo sapiens) (UniProt P03372). Nature of the assay: qHTS assay for small molecule agonists of estrogen receptor alpha signaling (AID 588514; calls by dose curve;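 further: 0% = vehicle only and 100% = reference agonist; nearly all actives have a fitted effect of over 70% in size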). An outline of the steps: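 Fluorescence from CCF4 cleavage reports ER-alpha-driven beta-lactamase expression in HEK 293 cells treated 18 hrs at 37 C. Data normalized to 17-beta-estradiol (20 nM) and DMSO, fitted to Hill equation.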
(In general: In qHTS, concentration-response curves come from the screen itself.)

Assay [2] in a line: qHTS assay for small molecule antagonists of peroxisome proliferator-activated receptor delta signaling (AID 588535; active means well fitted inhibition curve with a large enough effect in the signal ratio, with a control signal flat, not every such curve was filed as active; the % refers to the signal ratio;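 on max response: cells co-treated with a PPAR-delta agonist as stimulator during compound exposure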). The settings on record: HEK293T PPARd-UAS-bla, beta-lactamase FRET ratio, 18 h; 460 nm channel. The method, boiled down:
(§1)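 Antagonist-mode qHTS using GeneBLAzer PPAR-delta-UAS-bla HEK293T cells; compound exposure 18 hrs at 37 C over a titration. Ratiometric CCF4 fluorescence at 460/530 nm; concentration-response points fitted to the Hill equation.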

Assay [3] deals with Peroxisome proliferator-activated receptor delta (Homo sapiens) (UniProt Q03181). The description is as above. The method, boiled down: as §1
Sequence of Peroxisome proliferator-activated receptor delta (Homo sapiens) (Q03181 whole entry, looked up): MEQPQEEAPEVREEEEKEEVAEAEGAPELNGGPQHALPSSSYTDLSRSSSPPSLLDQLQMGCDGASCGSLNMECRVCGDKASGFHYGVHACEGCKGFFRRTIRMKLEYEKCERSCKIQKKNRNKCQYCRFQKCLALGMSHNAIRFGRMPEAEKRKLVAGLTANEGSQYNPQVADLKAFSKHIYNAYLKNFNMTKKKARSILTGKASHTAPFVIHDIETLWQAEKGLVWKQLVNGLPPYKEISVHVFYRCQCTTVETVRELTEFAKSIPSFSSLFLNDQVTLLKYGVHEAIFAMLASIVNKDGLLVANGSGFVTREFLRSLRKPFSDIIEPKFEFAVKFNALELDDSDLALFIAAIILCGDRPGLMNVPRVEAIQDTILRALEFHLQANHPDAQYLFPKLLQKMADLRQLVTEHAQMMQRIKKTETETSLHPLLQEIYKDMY
A short description of assay [4]: qHTS assay for small molecule agonists of retinoid X receptor alpha signaling (AID 588544; calls by dose curve; further: potency means the concentration at half of the fitted maximal effect;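 on activation: 0% = DMSO basal wells and 100% = reference agonist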). The settings on record: HEK293T RXRa-UAS-bla, beta-lactamase reporter, 18 h; 530 nm emission.
In assay [5] the target is Retinoic acid receptor RXR-alpha (Homo sapiens) (UniProt P19793). The assay is described as above.
Sequence of Retinoic acid receptor RXR-alpha (Homo sapiens) (P19793 whole entry, looked up): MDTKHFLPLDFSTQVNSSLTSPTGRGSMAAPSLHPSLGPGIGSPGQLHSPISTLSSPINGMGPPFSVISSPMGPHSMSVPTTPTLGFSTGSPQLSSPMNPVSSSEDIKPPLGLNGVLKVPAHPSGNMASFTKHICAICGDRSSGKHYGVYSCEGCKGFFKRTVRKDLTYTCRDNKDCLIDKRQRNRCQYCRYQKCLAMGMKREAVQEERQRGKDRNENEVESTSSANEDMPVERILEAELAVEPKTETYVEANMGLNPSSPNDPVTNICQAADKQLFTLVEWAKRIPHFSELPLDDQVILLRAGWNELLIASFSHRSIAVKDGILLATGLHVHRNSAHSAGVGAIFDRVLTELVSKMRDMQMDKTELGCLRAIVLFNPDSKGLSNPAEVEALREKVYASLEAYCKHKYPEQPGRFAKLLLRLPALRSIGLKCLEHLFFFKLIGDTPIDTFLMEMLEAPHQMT
Assay [6] deals with Thyroid hormone receptor beta (Homo sapiens) (UniProt P10828). Nature of the assay: qHTS assay for small molecule agonists of thyroid hormone receptor beta signaling (AID 588545; calls by dose curve;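 further: 0% = DMSO only and 100% = 10 nM T3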). An outline of the steps:
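Efficacy and EC50 values derive from Hill fits of qHTS titration data, normalized to 10 nM T3 and DMSO-only wells. HEK 293 reporter cells were stimulated for 18 hrs at 37 C, with beta-lactamase activity measured by CCF4 fluorescence.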

Assay [7] shares this target. As to the kind of experiment: qHTS assay for small molecule antagonists of thyroid hormone receptor beta signaling (AID 588547; active means well fitted inhibition curve with a large enough effect in the signal ratio, with a control signal flat, not every such curve was filed as active; the % refers to the signal ratio;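 further: cells stimulated with 0.4 nM T3 agonist during compound exposure; series mostly up to about 77 µM; on the % scale 0 is the no-effect control and ±100 the full control effect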). Conditions: TR-UAS-bla HEK293, beta-lactamase ratio, antagonist mode, 18 h. An outline of the steps: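 Inhibition of T3-driven (0.4nM final) beta-lactamase reporter activity was measured over 0.59 nM to 92 uM compound after 18 h at 37 C. The cells were GripTite HEK293 TR-UAS-bla in charcoal/dextran-stripped serum, with CCF4 ratio read-out and IC50 from Hill fits.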

Assay [8] in a line: qHTS assay for small molecule activators of the p53 signaling pathway (AID 651743; active means well fitted activation curve with a large enough effect in the signal ratio, not every such curve was filed as active; the % refers to the signal ratio; further: series mostly up to about 92 µM; % of control where 0% means no effect). The settings on record: HCT-116 p53RE-bla, beta-lactamase FRET ratio, 16 h; activation: stronger effect = higher value. An outline of the steps:
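A beta-lactamase reporter under p53 response element control, stably carried by HCT-116 cells, reported pathway activation. Test compounds were applied for 16 hours at 37 C, and fluorescence was measured 2 hours after adding the B/G FRET substrate.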

Assay [9] can be described thus: qHTS assay for environmental chemicals that activate the Aryl hydrocarbon Receptor (AhR) signaling pathway (AID 651777). Further: % of control where 0% means no effect; nearly all actives have a fitted effect of over 15% in size. The settings on record: 1A2-DRE human hepatoma cells, luciferase, 24 h; activation: stronger effect = higher value. The method, boiled down:
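Stable CYP1A2 promoter/DRE-luciferase human hepatoma line treated 24 hr; One-Glo luminescence, 30 min RT.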

Assay [10] has as its target Peroxisome proliferator-activated receptor alpha (Homo sapiens) (UniProt Q07869). As to the kind of experiment: qHTS assay for small molecule agonists of the peroxisome proliferator-activated receptor alpha (PPARalpha) signaling pathway (AID 651778). Further: % of control where 0% means no effect. Conditions: PathHunter PPARalpha complementation, chemiluminescence, 6 h; max response: stronger effect = higher value. The method, boiled down: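 Chemiluminescence from complemented enzyme reported PPARalpha activation in cells after 6 hr of compound treatment at 37 C. The detection reagent was incubated for 60 min at room temperature, and compounds were scored as agonists.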

The nature of assay [11]: qHTS assay for small molecule agonists of the antioxidant response element (ARE) signaling pathway measured by Nrf2-dependant transcriptional activity (AID 720636; active means well fitted curve in the direction sought with a large enough effect in the repeat runs; an effect the other way counts as inactive or inconclusive;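 further: HepG2 cells with an ARE-driven luciferase reporter; % of control where 0% means no effect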). The method, boiled down: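 Reporter gene assay, HepG2 ARE-luc: 16 hr compound, 37 C, 5% CO2; read-out luciferase luminescence.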
The nature of assay [12]: qHTS assay for small molecule agonists of the antioxidant response element (ARE) signaling pathway measured by Nrf2-dependant transcriptional activity - cell viability counter screen (AID 720653; active means well fitted curve in the direction sought with a large enough effect in the repeat runs; an effect the other way counts as inactive or inconclusive; further: on the % scale 0 is the no-effect control and ±100 the full control effect). Conditions: ARE-bla HepG2 viability, CellTiter-Glo ATP luminescence, 16 h; max response: stronger effect = lower value. The method, boiled down: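 Cytotoxicity counter screen: intracellular ATP quantified by CellTiter-Glo luminescence in the same ARE-bla HepG2 plates, after 16 h compound exposure and a 2 h beta-lactamase substrate step.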

Assay [13] is described as follows: qHTS assay for cell viability of HEK293 cells (AID 743288). Further: on the % scale 0 is the no-effect control and ±100 the full control effect; nearly all actives have a fitted effect of over 50% in size. Conditions: ATP luminescence (CellTiter-Glo), 18 h; max response: stronger effect = lower value. An outline of the steps:
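HEK293, 18 h, 37 C, ATP luminescence. Cells at 2,000/well were allowed at least 5 h to settle before dosing; CellTiter-Glo developed 30 min at RT.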

Assay [14] is described as follows: qHTS assay for cell viability of the p53RE-bla HCT-116 cell line (AID 743292). Further: on the % scale 0 is the no-effect control and ±100 the full control effect; nearly all actives have a fitted effect of over 55% in size. The method, boiled down:
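Readout: CellTiter-Glo luminescence after 30 min RT. Treatment: compounds in DMSO, 16 h, 37 C. Cells: CellSensor p53RE-bla HCT-116, 4,000/well, preincubated 5 h.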

Assay [15] concerns the target Nuclear receptor subfamily 1 group I member 2 (Rattus norvegicus) (UniProt Q9R1A7). As to the kind of experiment: qHTS assay for small molecule activators of the rat pregnane X receptor (rPXR) signaling pathway (AID 651751; call rule not given here; further: 0% is about no effect). The settings on record: rPXR reporter cells, luciferase (One-Glo), 24 h.
The nature of assay [16]: qHTS assay for small molecule activators of the human pregnane X receptor (PXR) signaling pathway (AID 720659; call rule not given here; further: 0% is about no effect).
Assay [17] concerns the target Peroxisome proliferator-activated receptor gamma (Homo sapiens) (UniProt P37231). As to the kind of experiment: qHTS assay for small molecule agonists of peroxisome proliferator-activated receptor gamma signaling (AID 588536; active means well fitted curve in the direction sought with a large enough effect in the signal ratio, with a control signal flat, not every such curve was filed as active; the % refers to the signal ratio;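 further: 0% = DMSO basal wells and 100% = rosiglitazone at 2 µM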). An outline of the steps: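 This is an agonist-mode beta-lactamase reporter assay in HEK293 PPAR-gamma-UAS-bla cells with 1% charcoal/dextran FBS. Compound titrations ran 16 h at 37 C before CCF4 detection. EC50 and efficacy are Hill fits scaled to 2 uM rosiglitazone (100%) and DMSO basal.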

The nature of assay [18]: qHTS assay for small molecule antagonists of retinoid X receptor alpha signaling (AID 588546; active means well fitted inhibition curve with a large enough effect in the signal ratio, with a control signal flat, not every such curve was filed as active; the % refers to the signal ratio;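 further: cells stimulated with 9-cis-retinoic acid as agonist; on the % scale 0 is the no-effect control and ±100 the full control effect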). Conditions: HEK293T RXRa-UAS-bla, beta-lactamase ratio, antagonist mode; measured here: W530 green channel, cytotoxicity proxy. The method, boiled down:
(§2)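 Beta-lactamase reporter inhibition, read as CCF4 fluorescence ratio (ex 405, em 460/530 nm) after 2 h at RT. HEK293T UAS-bla cells, 2500/well, were stimulated with 9-cis-RA at 500 or 100 nM final alongside test compound for 18 h at 37 C.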

In assay [19] the target is Retinoic acid receptor RXR-alpha (Homo sapiens) (UniProt P19793). Described as above. Conditions: HEK293T RXRa-UAS-bla, beta-lactamase ratio, antagonist mode. The method, boiled down:
as §2

For assay [20], the target named is Vitamin D3 receptor (Homo sapiens) (UniProt P11473). As to the kind of experiment: qHTS assay for small molecule antagonists of vitamin D receptor signaling (AID 588541; calls by dose curve;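 further: receptor activated by calcitriol during compound treatment; series mostly up to about 77 µM; on the % scale 0 is the no-effect control and ±100 the full control effect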). An outline of the steps:
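Antagonist-mode beta-lactamase reporter assay: HEK293T VDR-UAS-bla cells were exposed to titrated compound alongside 1-alpha,25-dihydroxyvitamin D3 at 3 nM final for 16 h. Values were normalized to the 50 nM agonist control and DMSO basal, with IC50 and efficacy from Hill equation fits.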

Sequence of Estrogen receptor (Homo sapiens) (P03372 whole entry, looked up): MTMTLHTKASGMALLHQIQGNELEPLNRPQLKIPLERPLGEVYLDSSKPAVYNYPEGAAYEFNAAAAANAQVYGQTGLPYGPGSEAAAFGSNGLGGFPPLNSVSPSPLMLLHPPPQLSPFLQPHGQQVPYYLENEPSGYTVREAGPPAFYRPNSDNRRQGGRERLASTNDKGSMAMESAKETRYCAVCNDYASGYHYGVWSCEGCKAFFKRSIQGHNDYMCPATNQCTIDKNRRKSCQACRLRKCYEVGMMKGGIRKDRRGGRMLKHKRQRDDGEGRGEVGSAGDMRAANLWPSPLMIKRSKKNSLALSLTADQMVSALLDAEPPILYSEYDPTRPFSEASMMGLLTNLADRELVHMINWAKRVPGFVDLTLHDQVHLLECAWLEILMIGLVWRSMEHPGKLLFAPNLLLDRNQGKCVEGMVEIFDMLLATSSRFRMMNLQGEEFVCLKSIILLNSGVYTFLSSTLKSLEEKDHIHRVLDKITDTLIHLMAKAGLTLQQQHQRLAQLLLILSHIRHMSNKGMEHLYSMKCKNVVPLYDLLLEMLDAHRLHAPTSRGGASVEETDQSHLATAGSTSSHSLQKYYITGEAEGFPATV
Sequence of Peroxisome proliferator-activated receptor alpha (Homo sapiens) (Q07869 whole entry, looked up): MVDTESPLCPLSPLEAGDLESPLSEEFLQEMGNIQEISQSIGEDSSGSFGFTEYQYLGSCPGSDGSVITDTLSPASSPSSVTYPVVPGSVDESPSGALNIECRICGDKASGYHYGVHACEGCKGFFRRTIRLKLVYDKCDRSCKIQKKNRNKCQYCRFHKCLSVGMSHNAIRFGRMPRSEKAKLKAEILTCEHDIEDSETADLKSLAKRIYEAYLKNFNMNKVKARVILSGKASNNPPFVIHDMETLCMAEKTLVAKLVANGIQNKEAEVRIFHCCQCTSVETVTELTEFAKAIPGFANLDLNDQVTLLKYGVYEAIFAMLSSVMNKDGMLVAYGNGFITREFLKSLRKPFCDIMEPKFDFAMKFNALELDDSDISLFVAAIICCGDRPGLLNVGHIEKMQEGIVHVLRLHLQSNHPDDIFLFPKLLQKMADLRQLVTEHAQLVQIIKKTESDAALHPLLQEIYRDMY
Sequence of Nuclear receptor subfamily 1 group I member 2 (Rattus norvegicus) (Q9R1A7 whole entry, looked up): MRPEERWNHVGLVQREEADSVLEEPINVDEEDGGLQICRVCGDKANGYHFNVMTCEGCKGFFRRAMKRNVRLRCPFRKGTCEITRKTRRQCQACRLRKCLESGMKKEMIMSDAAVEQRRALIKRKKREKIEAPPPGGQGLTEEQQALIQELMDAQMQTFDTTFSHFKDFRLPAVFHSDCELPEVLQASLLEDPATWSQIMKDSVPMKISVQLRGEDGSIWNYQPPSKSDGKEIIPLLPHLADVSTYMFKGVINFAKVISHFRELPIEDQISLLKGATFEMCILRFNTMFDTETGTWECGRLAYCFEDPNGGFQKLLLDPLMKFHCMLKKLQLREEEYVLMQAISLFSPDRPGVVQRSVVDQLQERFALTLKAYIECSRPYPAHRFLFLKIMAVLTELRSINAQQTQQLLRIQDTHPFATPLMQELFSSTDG
Sequence of Peroxisome proliferator-activated receptor gamma (Homo sapiens) (P37231 whole entry, looked up): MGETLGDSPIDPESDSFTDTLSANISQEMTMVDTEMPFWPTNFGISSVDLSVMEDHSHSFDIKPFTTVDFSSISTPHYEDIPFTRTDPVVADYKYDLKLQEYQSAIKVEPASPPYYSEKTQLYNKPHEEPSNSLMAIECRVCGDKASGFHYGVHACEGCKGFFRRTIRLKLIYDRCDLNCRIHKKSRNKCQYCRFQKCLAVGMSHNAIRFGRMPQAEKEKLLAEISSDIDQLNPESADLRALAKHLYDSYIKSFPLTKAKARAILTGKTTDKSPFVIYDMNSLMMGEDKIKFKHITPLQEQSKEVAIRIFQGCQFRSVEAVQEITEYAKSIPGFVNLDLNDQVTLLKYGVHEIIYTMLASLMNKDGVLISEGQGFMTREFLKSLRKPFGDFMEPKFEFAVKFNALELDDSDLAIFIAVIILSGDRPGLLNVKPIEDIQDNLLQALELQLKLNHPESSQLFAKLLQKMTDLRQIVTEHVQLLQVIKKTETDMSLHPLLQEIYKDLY
Sequence of Thyroid hormone receptor beta (Homo sapiens) (P10828 whole entry, looked up): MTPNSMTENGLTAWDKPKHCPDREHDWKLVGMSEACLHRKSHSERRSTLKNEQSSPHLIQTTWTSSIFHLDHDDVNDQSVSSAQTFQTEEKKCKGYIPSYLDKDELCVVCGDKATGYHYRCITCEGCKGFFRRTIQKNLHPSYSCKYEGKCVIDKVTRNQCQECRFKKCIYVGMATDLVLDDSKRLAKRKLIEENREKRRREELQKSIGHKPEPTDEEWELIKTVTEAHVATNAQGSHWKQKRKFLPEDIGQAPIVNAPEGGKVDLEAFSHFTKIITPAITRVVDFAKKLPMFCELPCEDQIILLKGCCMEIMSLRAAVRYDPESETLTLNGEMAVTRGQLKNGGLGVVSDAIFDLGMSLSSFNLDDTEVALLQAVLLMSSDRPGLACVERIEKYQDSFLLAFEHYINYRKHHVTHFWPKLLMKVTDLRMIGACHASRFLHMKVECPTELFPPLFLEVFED
Sequence of Vitamin D3 receptor (Homo sapiens) (P11473 whole entry, looked up): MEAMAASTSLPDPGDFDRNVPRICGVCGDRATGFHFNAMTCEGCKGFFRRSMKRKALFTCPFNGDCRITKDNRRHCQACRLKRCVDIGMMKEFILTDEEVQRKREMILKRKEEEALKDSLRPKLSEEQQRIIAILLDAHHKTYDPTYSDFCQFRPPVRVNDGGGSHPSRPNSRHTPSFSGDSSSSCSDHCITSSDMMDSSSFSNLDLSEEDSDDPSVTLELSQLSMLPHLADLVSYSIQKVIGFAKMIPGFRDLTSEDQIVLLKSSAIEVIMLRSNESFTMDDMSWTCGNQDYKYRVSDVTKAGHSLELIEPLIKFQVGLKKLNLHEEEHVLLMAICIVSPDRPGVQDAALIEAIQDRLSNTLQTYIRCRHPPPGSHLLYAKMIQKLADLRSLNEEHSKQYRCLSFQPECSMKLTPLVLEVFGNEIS

Take `CC(C)(C)c1cc(C(C)(C)C)c(O)c(C(C)(C)C)c1`: the Potency entry in assay [1], in assay [3], in [6], in assay [11] and in assay [14] was “inactive” each time. For the same compound, the max response in [2] was 12%; in [4], -17.5%; in [10] it was 7.66% (inactive); in [12] it was 8.43% (inactive); in [13] it was -4.45% (inactive); in assay [15], -4.2% (inactive). In assay [5], the Potency was 0.794 µM (active). In addition, in [7], the activity change % (negative = inhibition) is -16.9% (inactive). The activation in assay [8] was 3.15% (inactive); in [9], -0.208% (inactive). The call in assay [16] was inactive.
`CCOC(=O)C(C)Oc1ccc(Oc2cnc3cc(Cl)ccc3n2)cc1` (configuration not stated): in [1], the Potency entry was “inactive”. Besides, the compound was classed as inactive in assay [17] and in assay [16]. The max response in [18] was 22.1%; in [19], -14.1% (inactive); in [12], -11.5% (inactive); in assay [13], 4.59% (inactive). Further, the activation in assay [9] is 1.27% (inactive).
As to `CC(C)O.CC(C)O.CC(C)O.CC(C)O.[Ti]`, the Potency entry in assay [1], in assay [3], in assay [20], in assay [5], in [6] and in [11] was “inactive” each time. The Potency result in assay [14] is “inactive”. For the same compound, the max response in assay [2] is -8.01%; in [4] it was -22.2%; in [18] it was -4.69%; in assay [10], -0.904% (inactive); in [12] it was -1.55% (inactive); in [13] it was -10.9% (inactive). Moreover, the max response in assay [15] is -0.917% (inactive). For the same compound, the result in assay [17] and in [16] was inactive. The activity change % (negative = inhibition) in assay [7] was -6.47% (inactive). Besides, in [9], the activation was 0.139% (inactive).
In the case of `CCCCOCC(C)OCC(C)O` (configuration not stated), the Potency entry in assay [1], in assay [3], in assay [20], in assay [5], in assay [6] and in assay [11] was “inactive” each time. In assay [14], the Potency result was “inactive”. In addition, the max response in assay [2] is -19.2%; in [4] it was -14.7%; in assay [18], -15.5%; in assay [19] it was -6.81% (inactive); in assay [10] it was -0.312% (inactive); in assay [12], 8.96% (inactive). Further, the max response in assay [13] is 0.272% (inactive); in assay [15], 2.61% (inactive). Also, the compound was classed as inactive in assay [17] and in [16]. In addition, the activity change % (negative = inhibition) in assay [7] was -10.2% (inactive). Also, the activation in assay [9] was 0.285% (inactive).
Turning to `CCCCN(CCCC)CCCC`, the Potency result in assay [1], in assay [3], in assay [20], in assay [5], in assay [6] and in assay [11] was “inactive” in each case. In addition, the Potency result in assay [14] is “inactive”. Moreover, the max response in assay [2] is 31.3%; in assay [4] it was -9.25%; in [18], -19.1%; in assay [10], 3.75% (inactive); in [12] it was -5.72% (inactive); in assay [13] it was -10.1% (inactive). Further, the max response in [15] was -4.71% (inactive). In addition, the activity change % (negative = inhibition) in assay [7] was -2.52% (inactive). Also, the activation in assay [8] was -3.01% (inactive); in assay [9], -2.43% (inactive). For the same compound, the compound was classed as inactive in assay [16].
Consider `C=CCOC(=O)CC(C)C`, for which the Potency entry in assay [1], in assay [3], in assay [20], in assay [5], in [6] and in assay [11] was “inactive” in each case. The Potency result in assay [14] is “inactive”. For the same compound, the max response in assay [2] was 13%; in assay [4] it was -1.51%; in assay [18] it was -12.5%; in assay [19], 1.64% (inactive); in assay [10], -0.161% (inactive); in [12] it was -7.46% (inactive). Further, the values for the max response in assay [13] and in assay [15] were -9.09% (inactive) and -1.76% (inactive), respectively. Moreover, the call in [17] and in assay [16] was inactive. The activation in assay [9] is -1.24% (inactive).
